This is an account of results in PMC7819943, “Rice protein-binding microarrays: a tool to detect cis-acting elements near promoter regions in rice”.

In all, about 68,000 sequences were measured (“fluorescence intensity (a.u.)”: median about 9,100, highest 2% from about 16,000 on). The entries come from a sample that favours the highest values as a whole.

OsWRKY34, sequence (Q0JBA9 entry or part of it): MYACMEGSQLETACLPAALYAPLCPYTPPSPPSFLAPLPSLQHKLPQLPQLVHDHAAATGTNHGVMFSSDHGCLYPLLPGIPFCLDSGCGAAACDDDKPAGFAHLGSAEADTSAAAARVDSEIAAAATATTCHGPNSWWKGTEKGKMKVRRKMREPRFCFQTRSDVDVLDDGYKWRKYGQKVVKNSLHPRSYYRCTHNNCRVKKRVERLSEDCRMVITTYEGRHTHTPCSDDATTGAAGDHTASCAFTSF

This test deals with OsWRKY34 (Oryza sativa, UniProt Q0JBA9 1-250). As to the kind of experiment: protein-binding microarray (RPBM); PBS, 2% BSA, 51.3 ng/ul salmon testes DNA, 50 uM zinc acetate, 200 nM TF, 25 C, 1 h; high values mean tight binding. The note with it: protein: recombinant; tags: N-terminal polyhistidine and DsRed monomer fusion (pET32a); label: CyDye5-dUTP incorporated in the synthesized complementary strand; 3' TTTTT single-stranded linker to array surface; dsDNA, one strand shown. The essentials:
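For the binding signal, per-feature fluorescence intensity was read in arbitrary units on an Axon 4000B scanner. Before scanning, a 2% BSA-blocked custom Agilent array made double-stranded with Cy5-dUTP was washed after 1 h at 25 °C with 200 nM protein and 50 µM zinc acetate. The proteins were Ni–NTA-purified transcription factors with N-terminal polyhistidine and DsRed fusions, expressed in E. coli BL21-CodonPlus.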
Take “CCCCGTCGTTGTCGCCACCTACTTCTACCTGCGCGGATTCCGGAGTCACCTAGTGCAG”: the binding signal was 10800 fluorescence intensity (a.u.).
Then “CTCTCTCTCTCTCTCTCTCTCTGCTGTTTTCTGTATCTGACGGAGTCACCTAGTGCAG”, with 10100 fluorescence intensity (a.u.); and “CACACCATTTCCTTTTTCTTTAGAAAATATCACACTATCACGGAGTCACCTAGTGCAG”, with 9060 fluorescence intensity (a.u.).
The figure for “GCCTCGTCCACTCCACCACGCCGCCGAAAGCCGCAACTCTCGGAGTCACCTAGTGCAG” is 9580 fluorescence intensity (a.u.); for “TACATCATCTAGTGTTGCAGCAGCAGTGTGTGTAAGAGGACGGAGTCACCTAGTGCAG” it is 28500 fluorescence intensity (a.u.); for “TCCAGAAGACACCCGCCTGCTCCACTGCCGTTCCTGTCGACGGAGTCACCTAGTGCAG” it is 9120 fluorescence intensity (a.u.).
The figure for “GTCAGGTGGCGGCGGCGGCGGTGGTGGCGGTGGAGGTGGACGGAGTCACCTAGTGCAG” is 14400 fluorescence intensity (a.u.); for “GGCCATCATCATTTGTTCCTCATCTTACTCTAGCTTCTCCCGGAGTCACCTAGTGCAG” it is 9470 fluorescence intensity (a.u.).
With “TGTGGGTTGGAGGGAGGAGGGGATTGAAGGGTTGTTAATTCGGAGTCACCTAGTGCAG”, the binding signal was 14900 fluorescence intensity (a.u.).
With “GTTTCCTGGTGGTCCAATATAATACCTAGATAAGGTGTATCGGAGTCACCTAGTGCAG”, the binding signal was 8510 fluorescence intensity (a.u.).
As to “GTTCTCACACTTCAGATTGTTATGTTTGGCTATGCTGTCTCGGAGTCACCTAGTGCAG”, the binding signal is 9600 fluorescence intensity (a.u.).
Take “GTAGTTTTTTTCCTAGTTTCAGTTTTTGTTTTGCTTTTTTCGGAGTCACCTAGTGCAG”: the binding signal was 11200 fluorescence intensity (a.u.).
“GCTGTGTGTACATATTACTAGTACTACTTAATACGTGCTTCGGAGTCACCTAGTGCAG”: the binding signal is 11200 fluorescence intensity (a.u.).
With “CTAAAAGTCAATCCACGCCACCATCGATCTCTCTATCCAACGGAGTCACCTAGTGCAG”, the binding signal is 9440 fluorescence intensity (a.u.).
The figure for “GTTTGACACCGTTGACTTTTTTAAATATGTTTGACCGTTTCGGAGTCACCTAGTGCAG” is 25000 fluorescence intensity (a.u.); for “TCGGTGGGTGCCGGGCGGAGCGGTTTTTGAGGGAGGGGTCCGGAGTCACCTAGTGCAG” it is 17600 fluorescence intensity (a.u.); for “CTAATTGTTTTTTTAAATAGTGTTTTGTTTTATTGAAAACCGGAGTCACCTAGTGCAG” it is 9040 fluorescence intensity (a.u.).
Then “GCTACACCGCACCCACCACAGCCAGACTTGAACTTGTTGACGGAGTCACCTAGTGCAG”, with 8950 fluorescence intensity (a.u.); and “TGACGCCGTTGACTTTTTTAAACATGTTTGATCGTTCGTCCGGAGTCACCTAGTGCAG”, with 35900 fluorescence intensity (a.u.); and “ATCCTGGACTATGGCTTTCTCTCGTAGCACGATTTTTCTTCGGAGTCACCTAGTGCAG”, with 10600 fluorescence intensity (a.u.).
The figure for “GGGGAGGGAGCCGGGCGGGATTCAGCCATGAGGAGGAGGGCGGAGTCACCTAGTGCAG” is 9050 fluorescence intensity (a.u.); for “ACGCACCAACCGTCCCTCTTTCGCTCACACTCTTCCTTCCCGGAGTCACCTAGTGCAG” it is 9700 fluorescence intensity (a.u.).
On to “GGAGCTAGTCCAACCTACCGCAGTCACACCACCCCGCTATCGGAGTCACCTAGTGCAG”, for which the binding signal was 9270 fluorescence intensity (a.u.).
Turning to “TTTGCAGGTTTCGTTTGCATTTGCGGGGCGGGCATATATGCGGAGTCACCTAGTGCAG”, the binding signal was 21600 fluorescence intensity (a.u.).
Turning to “GCCGTTGACTTTTTCTCACATATTTGACCATTCGTCTTATCGGAGTCACCTAGTGCAG”, the binding signal was 45300 fluorescence intensity (a.u.).
Then “TCCATCGCGCGTCGTCTCCACCTTTGTTGCTTGTGCCACCCGGAGTCACCTAGTGCAG”, with 10200 fluorescence intensity (a.u.); and “AGATATACCGTTGTTGCATTTCACCTTAAAATATTTCCAACGGAGTCACCTAGTGCAG”, with 8550 fluorescence intensity (a.u.); and “ATGAACTTAGTTGTTTTTTTTTGGGTTTTACTTGCATAATCGGAGTCACCTAGTGCAG”, with 8220 fluorescence intensity (a.u.).
The figure for “TTTTTCGCACGTTCTCTTTCGCCCTGTTTTTTTTGAAAGACGGAGTCACCTAGTGCAG” is 13300 fluorescence intensity (a.u.).
Then “GGCGGCGGAGGAGGAGGAGGCGCGAGGGGAGGCGAGCATGCGGAGTCACCTAGTGCAG”, with 8150 fluorescence intensity (a.u.); and “ACTTTTTAAAACATGTTTGACCGTTCATCTTATTCAAAAACGGAGTCACCTAGTGCAG”, with 8410 fluorescence intensity (a.u.); and “TCCTCATGCCTCTTTTTCCTCCTCCTTCCTTCTCTCATTCCGGAGTCACCTAGTGCAG”, with 10200 fluorescence intensity (a.u.).
For “GAGACGTTGTATATCTGGTTTTGTGGTTTGGGGATGTTTTCGGAGTCACCTAGTGCAG”, the binding signal is 20100 fluorescence intensity (a.u.).
As for “CTGATTCGAACGCAGCCATAGTCACTCTTTCACTCTCACTCGGAGTCACCTAGTGCAG”, the binding signal is 11000 fluorescence intensity (a.u.).
The figure for “AGGTGGAGGTGGAGGTGGAGGAGGGCGGCGGGTGGCGATGCGGAGTCACCTAGTGCAG” is 16500 fluorescence intensity (a.u.); for “GGACCATCTCCGCCGCCGCCGCTGCCATCACTTCGTCCTCCGGAGTCACCTAGTGCAG” it is 17600 fluorescence intensity (a.u.).
In the case of “CACCAACGCGTCCCCACCGTGTCGCCTCCTGATTGGTTGTCGGAGTCACCTAGTGCAG”, the binding signal was 12100 fluorescence intensity (a.u.).
Then “GGCCATAGCGTGTATTGTTGTGTTTGTGTGTAAAATTTTTCGGAGTCACCTAGTGCAG”, with 11300 fluorescence intensity (a.u.); and “CCTCTCACTGCTAGTGCCCCACACCGTTCTTCGCTGCCCACGGAGTCACCTAGTGCAG”, with 11800 fluorescence intensity (a.u.).
With “TGGGGTATGTGTGCTTGGTTATGTGTGCATCTTAGTTATACGGAGTCACCTAGTGCAG”, the binding signal was 19300 fluorescence intensity (a.u.).
With “TCGAGGAGTGGATGGACGGATGGGTGGGTCATCACTGGTCCGGAGTCACCTAGTGCAG”, the binding signal is 8840 fluorescence intensity (a.u.).
Take “ATGTTGTTTGTTATGATGCTGTTCTTTTGTTGTTGTTTACCGGAGTCACCTAGTGCAG”: the binding signal was 11700 fluorescence intensity (a.u.).
The figure for “CTCTCCCGGTCGCGCCGCCATCTCCTCTCCCAATCGCGCGCGGAGTCACCTAGTGCAG” is 8860 fluorescence intensity (a.u.); for “ACTGTGAATGTGTGACTAAATGGGCCGAGCCCAACTACTACGGAGTCACCTAGTGCAG” it is 9860 fluorescence intensity (a.u.).
Turning to “ATATATATATATATATATGTGTGTATATATATATATATATCGGAGTCACCTAGTGCAG”, the binding signal is 8920 fluorescence intensity (a.u.).
